# Inconclusive results are not listed. Active and inactive are the calls of the source.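 The calls were made as follows, unless noted: active = response below a set limit, under 55% cells CD8-positive and vesicle-bound, and CD8 cells' 90th-percentile brightness under 279; inactive = the rest.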
# What was measured:
# [1] = yeast TOR pathway RPL19A-GFP modulators, primary screen, cell-based, S. cerevisiae, multiplex flow cytometry (AID 1862; in the data active = percent of DMSO control GFP below about 86%;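 also: lower values mimic rapamycin by blocking the RPL19A rise seen in DMSO cells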); details: S. cerevisiae RPL19A-GFP strain, flow cytometry fluorescence, 3 h; at 10 µM; stronger effect = lower value
# [2] = modulators of MEP2-GFP levels in yeast, primary screen, S. cerevisiae, multiplex flow cytometry (AID 1867;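 active = GFP response, as percent of the DMSO control, above the screen-wide mean plus 3 SD, about 139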;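 also: median GFP channel fluorescence of barcode-gated MEP2-GFP cells measured by flow cytometry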); details: S. cerevisiae MEP2-GFP strain, 3 h, at 10 µM, stronger effect = higher value, 100% means same as DMSO wells
# [3] = modulators of CIT2-GFP expression in yeast, primary screen, S. cerevisiae, GFP fusion, multiplex flow cytometry (AID 1870;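 active = percent response above a set limit, the screen-wide mean plus 3 SD, cut at about 130% in these data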;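 also: barcoded CIT2-GFP strain pooled with four other GFP strains with rapamycin as positive control; median GFP fluorescence per well over plate mean of DMSO wells so 100% = DMSO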); details: 3 h, at 10 µM, stronger effect = higher value
# [4] = modulators of LAP4-GFP expression in yeast, primary screen, S. cerevisiae, multiplex flow cytometry (AID 1873;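 active = GFP signal, as percent of the solvent control, above the screen mean plus 3 SD, about 149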); details: 3 h, at 10 µM, stronger effect = higher value
# [5] = modulators of AGP1-GFP expression in yeast TOR pathway, primary screen, cell-based, multiplex flow cytometry, S. cerevisiae (AID 1887;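 active = GFP signal above the screen-wide mean plus 3 SD, that is over about 124.5% of the solvent control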;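 also: AGP1-GFP fusion strain of S. cerevisiae within a five-strain barcoded multiplex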); details: 3 h, at 10 µM, stronger effect = higher value
# [6] = RPL19A-GFP modulators, yeast TOR pathway, confirmation, cell-based, S. cerevisiae, flow cytometry, cherry picks, mother/daughter gates (AID 2270;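 active = GFP response below 50% of the DMSO control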); details: S. cerevisiae RPL19A-GFP strain, 3 h, at 10 µM, stronger effect = lower value, 100 = same GFP as DMSO wells
# [7] = LAP4-GFP expression modulators in yeast, confirmation, cell-based, cherry picks, flow cytometry, mother/daughter gates (AID 2271;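 active = GFP response above 150% of the DMSO control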;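 also: ratio of sample to DMSO plate mean so 100% equals DMSO level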); details: S. cerevisiae LAP4-GFP strain, 3 h, at 10 µM, stronger effect = higher value, 100 means same as DMSO control
# [8] = modulators of MEP2-GFP levels in yeast, confirmation, S. cerevisiae, flow cytometry GFP, cherry picks (AID 2272;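 active = GFP response above 150% of the DMSO control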;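 also: ratio of well signal to plate DMSO mean so 100% equals DMSO level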); details: S. cerevisiae MEP2-GFP strain, 3 h, at 10 µM, stronger effect = higher value
# [9] = modulators of CIT2-GFP expression in yeast, confirmation, S. cerevisiae, GFP fusion, cherry picks, mother/daughter gates (AID 2274;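 active = GFP response above 150% of the DMSO level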); details: S. cerevisiae CIT2-GFP strain, flow cytometry, 3 h, at 10 µM, stronger effect = higher value
# [10] = inhibitors of CD8+ T cell-vesicle binding, pilot screen, LFA-1/ICAM-1 modulator project, MLPCN validation set, flow cytometry (AID 2523); details: 2C mouse CD8+ T cells, at 7 µM, stronger effect = lower value; double positive events: measured here: CD8+/vesicle+ event percentage;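 as to vesicle binding response: mean PE anti-B7-1 fluorescence of CD8+ cells relative to row control; 100% = QL9-loaded vesicles with DMSO vehicle in the same plate row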
# [11] = target: Integrin beta-1 (Homo sapiens) + Integrin alpha-4 (Homo sapiens) (UniProt P13612+P05556); test: inhibition of HUTS-21 binding to VLA-4, pilot screen, VLA-4 allosteric modulator project, U937 cells, HUTS-21 mAb, flow cytometry, validation set (AID 2674;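 active = inhibition above 50%, about 3 SD of the validation set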;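 also: antibody binding induced by the VLA-4 ligand LDV present at three times its Kd; 0% = LDV ligand with antibody and no compound and 100% = antibody without LDV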); details: HUTS-21 LIBS mAb binding, at 6.7 µM, stronger effect = higher value, binding induced by LDV ligand
# [12] = superoxide lowering in aged yeast cells, pilot screen, validation compound set (AID 2706;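 active = superoxide response below 65% of plate, a cut near 3 SD across the whole screen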;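 also: yeast exposed to compound for one week at 30 degrees C before staining; 100% = mean of all compound wells on the same plate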); details: S. cerevisiae aging, superoxide DHE fluorescence; at 10 µM; stronger effect = lower value
# [13] = target: Beta-adrenergic receptor kinase 1 (Homo sapiens) (UniProt P25098); test: GRK2 binders displacing RNA aptamer, biochemical, validation, human GRK2, bead flow cytometry (AID 488806;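 active = aptamer binding inhibition above 30%, about 3 SD of noise from non-fluorescent compounds; inactive = inhibition at or below 30%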); details: bead-bound GRK2, FAM-aptamer displacement, at 10 µM, stronger effect = higher value
# [14] = target: Beta-2 adrenergic receptor (Homo sapiens) (UniProt P07550); test: beta2AR agonists driving receptor internalization, pilot screen, cell-based, FAP fluorogen, flow cytometry, validation set (AID 504459;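 active = percent response above 42, roughly 3 SD of non-fluorescent test compounds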;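 also: agonist-driven loss of surface beta2AR via internalization measured by FAP dye flow cytometry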); details: Am2.2-beta2AR cells, FAP surface receptor flow cytometry; at 10 µM; stronger effect = higher value
# [15] = target: AP-2 complex subunit beta (Homo sapiens) (UniProt P63010); test: inhibitors of arrestin peptide binding to AP2, pilot screen, biochemical, validation set, GST-AP2 beads, flow cytometry (AID 504541;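 active = inhibition above 54%, about 3 SD of non-fluorescent compounds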;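 also: AP2 carries R879A mutation and is captured from E. coli lysate; bead-bound FITC arrestin peptide fluorescence measuring arrestin peptide binding to AP2; 0% = DMSO wells and 100% = excess unlabeled arrestin peptide control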); details: FITC arrestin peptide, at 10 µM, stronger effect = higher value, AP2 beta2 appendage fragment, R879A mutant
# [16] = yeast V-ATPase proton transport modulators, S. cerevisiae, pHLuorin, HTS validation (AID 504600; in the data active = response above about 15%;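 also: plate controls were DMSO for no effect and reference compound for full effect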); details: S. cerevisiae pHLuorin cytosolic pH, at 10 µM, stronger effect = higher value
# [17] = test system: anti-desmoglein-3 scFv antibody binding to human DSG3; test: inhibitors of anti-DSG3 scFv binding to DSG3, pilot screen, biochemical, validation compound set, bead-based, flow cytometry (AID 588368;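 active = binding below the plate cutoff, the plate median minus 3 SD, with a reading above zero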;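 also: signal is the median channel fluorescence of bead-bound GFP antibody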); details: Protein G beads, DSG3-Fc, scFv-GFP binding, at 10 µM, stronger effect = lower value
# [18] = inhibitors of fungal efflux pumps CDR1, CDR2, MDR1, pilot screen, validation compound set, multiplex, phenotypic (AID 588506;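 active = efflux inhibition above 0.42, the validation set average plus 4 SD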;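 also: Nile Red retained in cells so higher fluorescence means more efflux inhibition; 0 = negative control wells and 1 = enniatin B 25 µM full block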); details: S. cerevisiae pump-expressing triplex, Nile Red efflux flow cytometry; at 10 µM; stronger effect = higher value; the pumps come from Candida albicans
# [19] = target: ATP-binding cassette sub-family B member 6 (Homo sapiens) (UniProt Q9NP58); test: ABCB6 transporter inhibitors, pilot screen, K562-ABCB6 cells, flow cytometry, validation set (AID 588550;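 active = inhibition above the screen-wide mean plus 3 SD, about 51%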;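 also: 0% = DMSO wells and 100% = benzethonium chloride 70 µM positive control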); details: K562-ABCB6 porphyrin accumulation, 1 h, at 10 µM, stronger effect = higher value
# [20] = promoters of myeloid differentiation in arrested cells, primary screen, cell-based, GFP/MAC1 double positive, flow cytometry, validation set (AID 588685;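 active = differentiation response of at least 50%, scaled between solvent and reference control, from cells with both markers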;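 also: compound exposure lasts four days before antibody staining and flow analysis; 0% = DMSO wells and 100% = 5 µM fulvestrant positive control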); details: ER-HoxA9 marrow cells, stronger effect = higher value, normalized: vehicle 0, fulvestrant 100
# [21] = measured here: daughter cell gate
# [22] = measured here: mother cell gate
# [23] = measured here: daughter cell gate response
# [24] = measured here: mother cell gate response
# Chain of ATP-binding cassette sub-family B member 6 (Homo sapiens) (Q9NP58 whole entry, looked up): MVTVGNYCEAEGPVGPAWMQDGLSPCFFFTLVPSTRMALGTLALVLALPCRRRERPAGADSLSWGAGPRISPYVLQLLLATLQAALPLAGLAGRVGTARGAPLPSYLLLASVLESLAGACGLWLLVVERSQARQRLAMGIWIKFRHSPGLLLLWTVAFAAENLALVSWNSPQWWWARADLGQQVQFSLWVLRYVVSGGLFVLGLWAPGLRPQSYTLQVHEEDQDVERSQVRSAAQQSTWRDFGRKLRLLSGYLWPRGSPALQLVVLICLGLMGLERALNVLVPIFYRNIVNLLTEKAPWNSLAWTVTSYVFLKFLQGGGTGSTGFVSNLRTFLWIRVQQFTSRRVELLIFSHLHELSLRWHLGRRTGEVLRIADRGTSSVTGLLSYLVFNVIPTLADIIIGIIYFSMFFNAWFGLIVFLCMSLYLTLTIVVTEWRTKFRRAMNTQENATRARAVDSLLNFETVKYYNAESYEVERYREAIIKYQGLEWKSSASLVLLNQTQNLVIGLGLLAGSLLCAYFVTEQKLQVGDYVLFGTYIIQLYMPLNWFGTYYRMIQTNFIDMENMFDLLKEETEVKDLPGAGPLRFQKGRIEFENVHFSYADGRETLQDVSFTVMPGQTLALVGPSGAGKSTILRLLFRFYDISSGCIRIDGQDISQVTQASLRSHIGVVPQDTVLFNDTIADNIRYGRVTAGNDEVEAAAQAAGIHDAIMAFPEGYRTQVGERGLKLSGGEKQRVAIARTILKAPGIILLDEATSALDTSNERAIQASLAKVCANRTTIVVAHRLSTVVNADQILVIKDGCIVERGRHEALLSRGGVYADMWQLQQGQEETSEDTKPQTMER
# Chain of AP-2 complex subunit beta (Homo sapiens) (P63010 whole entry, looked up, the tested form may be a part, one chain of several): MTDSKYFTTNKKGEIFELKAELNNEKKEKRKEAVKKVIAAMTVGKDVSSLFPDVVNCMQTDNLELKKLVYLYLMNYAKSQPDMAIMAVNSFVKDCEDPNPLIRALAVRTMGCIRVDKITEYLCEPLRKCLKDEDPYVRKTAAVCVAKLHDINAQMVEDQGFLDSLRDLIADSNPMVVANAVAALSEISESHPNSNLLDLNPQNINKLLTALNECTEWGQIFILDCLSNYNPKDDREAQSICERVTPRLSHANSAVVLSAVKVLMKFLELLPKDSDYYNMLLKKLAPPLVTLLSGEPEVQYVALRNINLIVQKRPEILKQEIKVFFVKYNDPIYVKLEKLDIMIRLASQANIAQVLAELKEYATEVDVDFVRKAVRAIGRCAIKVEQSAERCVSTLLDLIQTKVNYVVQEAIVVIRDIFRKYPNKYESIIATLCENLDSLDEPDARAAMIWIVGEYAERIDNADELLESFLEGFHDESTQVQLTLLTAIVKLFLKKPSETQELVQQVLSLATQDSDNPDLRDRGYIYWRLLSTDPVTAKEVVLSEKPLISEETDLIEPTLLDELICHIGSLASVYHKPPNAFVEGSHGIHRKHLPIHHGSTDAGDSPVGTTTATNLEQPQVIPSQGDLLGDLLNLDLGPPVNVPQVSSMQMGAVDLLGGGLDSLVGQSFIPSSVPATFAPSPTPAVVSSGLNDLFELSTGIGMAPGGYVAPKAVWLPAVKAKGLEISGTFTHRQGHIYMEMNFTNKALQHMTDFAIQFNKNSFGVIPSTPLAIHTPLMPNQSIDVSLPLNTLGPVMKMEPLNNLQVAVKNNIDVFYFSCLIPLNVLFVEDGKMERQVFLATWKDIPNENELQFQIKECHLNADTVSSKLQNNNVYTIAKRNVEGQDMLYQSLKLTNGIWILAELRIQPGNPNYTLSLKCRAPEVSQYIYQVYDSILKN
# Chain of Beta-adrenergic receptor kinase 1 (Homo sapiens) (P25098 whole entry, looked up): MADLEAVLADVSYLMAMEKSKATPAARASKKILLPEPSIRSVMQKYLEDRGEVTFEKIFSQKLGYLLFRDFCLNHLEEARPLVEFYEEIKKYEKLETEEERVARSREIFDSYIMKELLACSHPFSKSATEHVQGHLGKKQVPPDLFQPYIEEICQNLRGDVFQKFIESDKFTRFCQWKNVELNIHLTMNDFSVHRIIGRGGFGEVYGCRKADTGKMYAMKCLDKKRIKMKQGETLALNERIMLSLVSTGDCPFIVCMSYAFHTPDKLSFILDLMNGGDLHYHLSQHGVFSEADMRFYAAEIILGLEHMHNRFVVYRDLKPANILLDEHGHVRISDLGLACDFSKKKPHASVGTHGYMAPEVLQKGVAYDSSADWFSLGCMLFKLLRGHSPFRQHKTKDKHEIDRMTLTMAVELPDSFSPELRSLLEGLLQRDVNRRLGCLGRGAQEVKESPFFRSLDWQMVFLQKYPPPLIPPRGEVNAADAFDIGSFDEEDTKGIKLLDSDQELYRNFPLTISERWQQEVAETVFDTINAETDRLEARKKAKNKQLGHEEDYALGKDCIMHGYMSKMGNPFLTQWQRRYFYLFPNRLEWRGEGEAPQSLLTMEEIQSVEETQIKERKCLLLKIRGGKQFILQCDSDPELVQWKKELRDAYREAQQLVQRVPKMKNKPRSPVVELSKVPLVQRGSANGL
# Chain of Integrin beta-1 (Homo sapiens) + Integrin alpha-4 (Homo sapiens) (P05556 whole entry, looked up): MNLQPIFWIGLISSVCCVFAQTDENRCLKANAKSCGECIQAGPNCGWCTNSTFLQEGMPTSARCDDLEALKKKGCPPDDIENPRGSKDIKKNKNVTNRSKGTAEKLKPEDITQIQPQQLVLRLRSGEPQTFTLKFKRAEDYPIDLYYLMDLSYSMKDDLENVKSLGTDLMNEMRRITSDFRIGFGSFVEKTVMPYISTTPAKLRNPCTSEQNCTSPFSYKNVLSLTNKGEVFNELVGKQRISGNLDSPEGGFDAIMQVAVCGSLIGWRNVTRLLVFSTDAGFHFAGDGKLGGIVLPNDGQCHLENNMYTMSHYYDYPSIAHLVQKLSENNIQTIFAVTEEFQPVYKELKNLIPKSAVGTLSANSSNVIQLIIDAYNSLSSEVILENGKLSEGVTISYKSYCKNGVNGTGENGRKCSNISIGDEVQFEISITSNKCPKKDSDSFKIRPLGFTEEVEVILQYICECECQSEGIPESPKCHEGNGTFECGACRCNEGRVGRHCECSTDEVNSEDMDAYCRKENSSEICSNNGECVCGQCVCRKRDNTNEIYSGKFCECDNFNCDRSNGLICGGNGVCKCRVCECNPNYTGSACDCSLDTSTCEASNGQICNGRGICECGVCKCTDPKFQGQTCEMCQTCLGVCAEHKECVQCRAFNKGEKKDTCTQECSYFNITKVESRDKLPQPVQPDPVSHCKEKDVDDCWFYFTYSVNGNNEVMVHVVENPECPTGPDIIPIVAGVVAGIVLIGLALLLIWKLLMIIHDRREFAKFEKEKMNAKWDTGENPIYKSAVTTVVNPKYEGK
# Chain of Integrin beta-1 (Homo sapiens) + Integrin alpha-4 (Homo sapiens) (P13612 whole entry, looked up): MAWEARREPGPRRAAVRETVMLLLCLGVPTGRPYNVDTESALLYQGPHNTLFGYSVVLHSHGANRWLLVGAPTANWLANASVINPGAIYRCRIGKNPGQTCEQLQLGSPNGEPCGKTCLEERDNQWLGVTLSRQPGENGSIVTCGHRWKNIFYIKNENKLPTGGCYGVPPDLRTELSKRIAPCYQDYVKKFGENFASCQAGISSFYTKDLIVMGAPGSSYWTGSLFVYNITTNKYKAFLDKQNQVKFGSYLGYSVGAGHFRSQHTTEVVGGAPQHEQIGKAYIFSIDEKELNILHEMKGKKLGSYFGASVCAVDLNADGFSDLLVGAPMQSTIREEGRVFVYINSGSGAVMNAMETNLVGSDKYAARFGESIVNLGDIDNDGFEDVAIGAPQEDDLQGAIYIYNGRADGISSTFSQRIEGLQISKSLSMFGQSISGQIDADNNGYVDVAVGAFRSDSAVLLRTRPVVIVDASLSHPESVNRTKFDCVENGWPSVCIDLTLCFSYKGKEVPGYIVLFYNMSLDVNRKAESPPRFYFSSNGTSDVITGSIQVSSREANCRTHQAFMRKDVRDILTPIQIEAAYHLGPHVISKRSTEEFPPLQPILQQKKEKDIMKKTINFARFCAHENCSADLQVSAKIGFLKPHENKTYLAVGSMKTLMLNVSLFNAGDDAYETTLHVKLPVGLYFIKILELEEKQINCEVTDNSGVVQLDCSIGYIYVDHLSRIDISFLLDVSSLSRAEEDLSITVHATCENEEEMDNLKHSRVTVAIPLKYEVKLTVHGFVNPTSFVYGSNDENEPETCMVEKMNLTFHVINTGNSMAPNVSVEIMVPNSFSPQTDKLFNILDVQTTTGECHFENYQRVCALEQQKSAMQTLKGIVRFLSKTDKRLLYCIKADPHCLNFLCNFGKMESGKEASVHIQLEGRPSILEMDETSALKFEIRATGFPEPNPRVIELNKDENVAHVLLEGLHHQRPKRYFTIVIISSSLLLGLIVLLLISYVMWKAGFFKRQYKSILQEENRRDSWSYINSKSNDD
# Chain of Beta-2 adrenergic receptor (Homo sapiens) (P07550 whole entry, looked up): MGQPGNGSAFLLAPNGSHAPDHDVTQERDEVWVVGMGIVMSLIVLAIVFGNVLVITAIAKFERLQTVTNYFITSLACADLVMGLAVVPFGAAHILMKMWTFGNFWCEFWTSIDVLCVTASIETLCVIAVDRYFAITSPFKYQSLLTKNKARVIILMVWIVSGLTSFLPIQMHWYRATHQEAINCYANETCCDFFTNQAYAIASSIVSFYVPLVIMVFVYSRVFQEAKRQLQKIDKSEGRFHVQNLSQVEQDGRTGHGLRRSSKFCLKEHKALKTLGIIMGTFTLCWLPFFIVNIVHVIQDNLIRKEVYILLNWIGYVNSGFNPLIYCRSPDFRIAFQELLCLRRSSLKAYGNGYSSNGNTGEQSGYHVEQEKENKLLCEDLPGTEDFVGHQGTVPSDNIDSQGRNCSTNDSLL
smiles,measurement,setting,value
N=c1nc(N2CCCCC2)cc(N)n1O,percent of DMSO control GFP,[1],90.9% (inactive)
same,GFP response vs DMSO,[2],143% (active)
same,percent response of DMSO control,[3],107% (inactive)
same,GFP response vs DMSO,[4],86.4% (inactive)
same,"GFP response, % of DMSO",[5],90.1% (inactive)
same,GFP response vs DMSO,[6],97.4% (inactive)
same,GFP response vs DMSO,[6]; [21],97.4%
same,GFP response vs DMSO,[6]; [22],97.4%
same,GFP response relative to DMSO,[7],101% (inactive)
same,GFP response relative to DMSO,[7]; [23],101%
same,GFP response relative to DMSO,[7]; [24],99.3%
same,GFP response vs DMSO,[8],98.3% (inactive)
same,"GFP response, % of DMSO",[9],99.7% (inactive)
same,"GFP response, % of DMSO",[9]; [21],103%
same,"GFP response, % of DMSO",[9]; [22],99.7%
same,double positive events,[10],59.7%
same,vesicle binding response,[10],117% (inactive)
same,inhibition,[11],16.2% (inactive)
same,superoxide response (% of plate),[12],89.4% (inactive)
same,aptamer binding inhibition,[13],2% (inactive)
same,response,[14],-8.64% (inactive)
same,inhibition,[15],33.9% (inactive)
same,response,[16],-5.96% (inactive)
same,binding (% of control),[17],98.5% (inactive)
same,efflux inhibition (fraction of control),[18],0.37 (inactive)
same,inhibition,[19],115% (active)
same,differentiation response,[20],8.19% (inactive)
CNCCC(Oc1ccc(C(F)(F)F)cc1)c1ccccc1 (configuration not stated),percent of DMSO control GFP,[1],89.8% (inactive)
same,GFP response vs DMSO,[2],141% (active)
same,percent response of DMSO control,[3],107% (inactive)
same,GFP response vs DMSO,[4],83.1% (inactive)
same,"GFP response, % of DMSO",[5],90.3% (inactive)
same,GFP response vs DMSO,[6],98.4% (inactive)
same,GFP response vs DMSO,[6]; [21],97%
same,GFP response vs DMSO,[6]; [22],99.1%
same,GFP response relative to DMSO,[7],97.4% (inactive)
same,GFP response relative to DMSO,[7]; [23],95.6%
same,GFP response relative to DMSO,[7]; [24],101%
same,GFP response vs DMSO,[8],102% (inactive)
same,"GFP response, % of DMSO",[9],93.9% (inactive)
same,"GFP response, % of DMSO",[9]; [21],94.8%
same,"GFP response, % of DMSO",[9]; [22],93.4%
same,double positive events,[10],58%
same,vesicle binding response,[10],142% (inactive)
same,inhibition,[11],6.46% (inactive)
same,superoxide response (% of plate),[12],85.8% (inactive)
same,aptamer binding inhibition,[13],0% (inactive)
same,response,[14],16.8% (inactive)
same,inhibition,[15],13.5% (inactive)
same,response,[16],1.16% (inactive)
same,binding (% of control),[17],94.1% (inactive)
same,inhibition,[19],6% (inactive)
same,differentiation response,[20],-1.64% (inactive)
c1cnc2c(c1)ccc1cccnc12,percent of DMSO control GFP,[1],98.9% (inactive)
same,GFP response vs DMSO,[2],107% (inactive)
same,percent response of DMSO control,[3],96.4% (inactive)
same,GFP response vs DMSO,[4],174% (active)
same,"GFP response, % of DMSO",[5],117% (inactive)
same,GFP response vs DMSO,[6],101% (inactive)
same,GFP response vs DMSO,[6]; [21],100%
same,GFP response vs DMSO,[6]; [22],100%
same,GFP response relative to DMSO,[7],116% (inactive)
same,GFP response relative to DMSO,[7]; [23],116%
same,GFP response relative to DMSO,[7]; [24],117%
same,GFP response vs DMSO,[8],112% (inactive)
same,"GFP response, % of DMSO",[9],111% (inactive)
same,"GFP response, % of DMSO",[9]; [21],117%
same,"GFP response, % of DMSO",[9]; [22],107%
same,double positive events,[10],59.5%
same,vesicle binding response,[10],192% (inactive)
same,inhibition,[11],19.3% (inactive)
same,superoxide response (% of plate),[12],77.1% (inactive)
same,aptamer binding inhibition,[13],8% (inactive)
same,response,[14],-45.4% (inactive)
same,inhibition,[15],10.3% (inactive)
same,response,[16],9.34% (inactive)
same,binding (% of control),[17],105% (inactive)
same,efflux inhibition (fraction of control),[18],-0.13 (inactive)
same,inhibition,[19],4% (inactive)
same,differentiation response,[20],-0.06% (inactive)
c1ccc2c(c1)CCOC2CNCCCN1CCCCC1 (configuration not stated),percent of DMSO control GFP,[1],92% (inactive)
same,GFP response vs DMSO,[2],142% (active)
same,percent response of DMSO control,[3],126% (active)
same,GFP response vs DMSO,[4],98% (inactive)
same,"GFP response, % of DMSO",[5],113% (inactive)
same,GFP response vs DMSO,[6],101% (inactive)
same,GFP response vs DMSO,[6]; [21],101%
same,GFP response vs DMSO,[6]; [22],102%
same,GFP response relative to DMSO,[7],92.6% (inactive)
same,GFP response relative to DMSO,[7]; [23],97.2%
same,GFP response relative to DMSO,[7]; [24],94.2%
same,GFP response vs DMSO,[8],100% (inactive)
same,"GFP response, % of DMSO",[9],108% (inactive)
same,"GFP response, % of DMSO",[9]; [21],105%
same,"GFP response, % of DMSO",[9]; [22],113%
same,double positive events,[10],52.2%
same,vesicle binding response,[10],279% (inactive)
same,inhibition,[11],14.2% (inactive)
same,superoxide response (% of plate),[12],110% (inactive)
same,aptamer binding inhibition,[13],-3% (inactive)
same,response,[14],0.72% (inactive)
same,inhibition,[15],-5.37% (inactive)
same,response,[16],-6.48% (inactive)
same,binding (% of control),[17],105% (inactive)
same,efflux inhibition (fraction of control),[18],0.01 (inactive)
same,inhibition,[19],-2% (inactive)
same,differentiation response,[20],-3.28% (inactive)
